Here are results for 22 molecules from ChEMBL document CHEMBL1157539, “Thousands of chemical starting points for antimalarial lead identification” (Nature, 2010).

Holding throughout (format): functional
The subject of assay [1] is Plasmodium falciparum. The experiment in a line: GSK_TCMDC: Inhibition of Plasmodium falciparum 3D7 in whole red blood cells, using parasite LDH activity as an index of growth. Test compounds present at 2uM.
The subject of assay [2] is Plasmodium falciparum. The experiment in a line: GSK_TCMDC: Inhibition of Plasmodium falciparum Dd2 in whole red blood cells, using parasite LDH activity as an index of growth. Test compounds present at 2uM.
The subject of assay [3] is HepG2. The assay can be described thus: GSK_TCMDC: Percent inhibition of human HepG2 cell line. Test compounds present at 10uM.

Broadly, the Inhibition is the percentage by which the read-out fell short of the control. A higher Inhibition goes with strong suppression.

On to `Br.CCC(CCON1C(N)=NC(N)=NC1(C)C)c1ccc(Cl)cc1` (stereo unspecified), for which the Inhibition in assay [1] came out at 94%; in assay [2] it was 95%; in assay [3] it was 66%.
Taken in the same sequence, the figures for `O=C(NC1CCC(N2CCCC(OCc3ccccc3)C2)CC1)c1cc2ccccc2[nH]1` (stereo unspecified) were 94%, 11% and 38%.
In the same order, the values of `c1ccc(Oc2ccc(Nc3nc(NCCc4c[nH]cn4)nc(NC4CCCC4)n3)cc2)cc1` are 97%, 23% and 0%.
Taken in the same sequence, the figures for `O=C(Nc1ccccc1)OCCOc1ccc(CC2SC(=O)NC2=O)cc1` (stereo unspecified) were 100%, 0% and 1%.
Turning to `Cc1ccc(-c2nc(Nc3ccncc3)c3ccccc3n2)s1`, the Inhibition in assay [1] came out at 95%; in assay [2], 34%; in assay [3], 6%.
As to `COc1cc(F)c2nccc([C@@H](O)CN3CCC(NCc4cc5c(cc4F)OCCO5)CC3)c2c1`, the Inhibition is recorded as 99% in assay [1], 45% in assay [2] and 23% in assay [3].
Consider `COc1ccc(Cc2cccc(C(C(=O)NCc3cc(Cl)cc(Cl)c3)N3CCN(C)CC3)c2)cc1.O=C(O)C(F)(F)F` (stereo unspecified), for which the figures for the Inhibition in assay [1], in assay [2] and in assay [3] were 100%, 24% and 8%, respectively.
Regarding `COc1cc(Br)ccc1N1CCN(CCCCNC(=O)c2ccc(NC(=O)c3ccc(Cl)cc3)cc2)CC1.Cl`, the results for the Inhibition in assay [1], in assay [2] and in assay [3] were 96%, 33% and 55%, respectively.
In the same order, the values of `CS(=O)(=O)c1ccc(-c2cnc(N)c(-c3ccc(O)cc3)c2)cc1` are 84%, 94% and 38%.
Turning to `CC(=O)Nc1ncc(C(=O)Nc2cccc(-c3cccc(-c4nc5cc(C(F)(F)F)ccc5[nH]4)c3)c2)s1`, the Inhibition in assay [1] is recorded as 100%; in assay [2], 99%; in assay [3], 76%.
Taken in the same sequence, the figures for `Cc1nc2c(c(C)nn2C(C)(C)C)c(C)c1CCC(=O)Nc1ccc(CN2CCCC2)cc1` were 89%, 5% and 1%.
In the same order, the values of `CN1CCN(CCCNc2ncc3c(-c4ccc(NC(=O)Nc5cc(C(F)(F)F)ccc5F)c(F)c4)nn(C)c3n2)CC1.O=C(O)C(F)(F)F` are 98%, 94% and 100%.
Taken in the same sequence, the figures for `CCOC(=O)N1CCC(NC(=O)c2ccc(C(C)(C)C)cc2OC)CC1` were 88%, 0% and 0%.
On to `CC(=O)Nc1cccc(C(=O)Nc2cccc(-c3ccc(-c4nc5cccc(C)c5[nH]4)cc3)c2)c1`, for which the Inhibition was 95% in assay [1], 12% in assay [2] and 29% in assay [3].
Taken in the same sequence, the figures for `CC(C)NCc1cccc(-c2cccc(-c3nc4cc(F)ccc4[nH]3)c2)c1.O=C(O)C(F)(F)F` were 100%, 85% and 20%.
Taken in the same sequence, the figures for `O=C(NCc1ccc(Cl)c(Cl)c1)c1ccc(-c2nc3ccc(F)cc3[nH]2)cc1` were 93%, 9% and 0%.
Take `Cl.Nc1ncc(-c2ccccc2)cc1-c1nc2cc(Cl)c(F)cc2[nH]1`: the Inhibition was determined as 100% in assay [1], 91% in assay [2] and 37% in assay [3].
In the same order, the values of `Cc1sc2nc(CSc3ccccc3)nc(N3CCN(CC(=O)N4CCCC4)CC3)c2c1C` are 91%, 69% and 19%.
Taken in the same sequence, the figures for `COc1ccc(CC(=O)NC(CCN2CCC3(CCc4ccccc43)CC2)c2ccc(Cl)c(Cl)c2)cc1` (stereo unspecified) were 90%, 75% and 28%.
Taken in the same sequence, the figures for `CS(=O)(=O)c1cccc(-c2cnc3[nH]cc(-c4cccc(CCN)c4)c3c2)c1.O=C(O)C(F)(F)F` were 99%, 74% and 0%.
For `O=[N+]([O-])c1ccc(N2CCCN(C(=S)Nc3ccc(F)cc3Br)CC2)nc1`, the Inhibition in assay [1] is on record as 100%; in assay [2], 99%; in assay [3], 4%.
In the same order, the values of `COc1ccc(Cl)cc1N1CCN(CCCNC(=O)c2ccc(-c3nc4ccc(C(F)(F)F)cc4[nH]3)c(C)c2)CC1` are 95%, 14% and 6%.
